Hit rate of the full screen: of about 360,000 compounds, about 1,800 (0.5%) were called active. The sample holds actives, similar compounds and a random draw of the others, so the mix is not that of the screen.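 How the source made its calls: active means interference check ratio from 0.5 to 1.5 plus GFP to RFP signal ratio inhibition reaching or exceeding a fixed threshold (cut at about 30% in these data, passing the limit was not always enough); inactive means the rest.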
experiment: suppressors of acrylamide-induced Pgst-4::GFP reporter in worms, primary screen, SKN-1 inhibitor project, whole organism, uHTS, GFP/RFP fluorescence ratio, strain VP596 (AID 624304); conditions: C. elegans VP596 Pgst-4::GFP/RFP ratio, 24 h, at 21.8 µM, hits give high values

| SMILES | inhibition |
| --- | --- |
| COc1cccc(NC(=O)C(Sc2nnnn2C)c2ccccc2)c1 (stereo not drawn) | 17.4% (inactive) |
| CCc1ccc(C(=O)NC(=S)Nc2ccccc2N2CCOCC2)cc1 | 11% (inactive) |
| Fc1cccc(CSc2nnc3ccc(-c4ccncc4)nn23)c1 | -27.4% (inactive) |
| Cc1c(C(=O)NCCN2CCOCC2)sc2nc(-c3ccc(F)cc3)cn12 | 5.89% (inactive) |
| CCOc1cc2[nH]c(=S)n(CCCN3CCCC3=O)c(=O)c2cc1OCC | -28.4% (inactive) |
| Cc1ccc(-c2noc(-c3ccccc3C(=O)NCC3CCCO3)n2)cc1 (stereo not drawn) | -3.76% (inactive) |
| C=CCSc1nsc(NC(=O)Nc2cccc(C(C)=O)c2)n1 | 2.8% (inactive) |
| Cc1cc(C(=O)COc2ccccc2[N+](=O)[O-])c(C)n1-c1cccc(S(=O)(=O)N2CCOCC2)c1 | 7.44% (inactive) |
| CC(=O)N1CCN(c2ccc(NCc3ccc(C(C)C)cc3)cc2)CC1 | 36.1% (active) |
| CCCc1cc(=O)n2[nH]c(SCc3ccccc3)nc2n1 | 11.9% (inactive) |
| Fc1cccc2ncnc(OCc3ccccc3)c12 | 3.79% (inactive) |
| CCc1nc2c(OCC(=O)C(C)(C)C)cccn2c1N(C)C(=O)c1ccccc1F | 15.8% (inactive) |
| O=C(Nc1cc(F)ccc1F)c1ccc2c(=O)n3c(nc2c1)CCC3 | -4.08% (inactive) |
| CCCC1OC23CCCCC2C(C#N)(C#N)C1(C#N)C(=N)O3 (stereo not drawn) | 39.2% (active) |
| CCCNC(=O)C1(C)CCN(C(=O)c2ccccc2OC(F)(F)F)C1 (stereo not drawn) | -0.325% (inactive) |
| CC(=O)N1CCN(c2ccccc2NC(=S)NC(=O)c2cc3ccccc3o2)CC1 | 6.86% (inactive) |
| OCC[C@H]1C[C@H](O)[C@@H](O)[C@]2(CCCCO2)O1 | -7.25% (inactive) |
| Cc1cc2c(cc1S(=O)(=O)NCc1ccc(Cl)cc1)OCC(=O)N2 | -19.4% (inactive) |
| CCCCSc1nnc(-c2ccc(C)cc2)o1 | 1.11% (inactive) |
| CC1Cc2ccccc2N1C(=O)CSc1nc2ccccc2o1 (stereo not drawn) | 30.1% (active) |
| Brc1ccc(-c2noc(-c3ccccc3)n2)o1 | 53.9% (active) |
| CCCCN1C(=S)NC[C@@H]1C(C)CC (stereo partly drawn) | -0.152% (inactive) |
| O=C(CCCC(=O)N(CC(=O)NC1CCCC1)Cc1ccccc1Cl)Nc1ccccn1 | 12% (inactive) |
| Cc1ccc(-c2nc(-c3ccncc3)no2)c(C)c1 | 37% (active) |

| SMILES | inhibition |
| --- | --- |
| C=CCCC(=O)N1C[C@H]2CON(C)[C@H]2C[C@H]1c1cccc(Nc2ccccc2)c1 | 3.69% (inactive) |
| Cc1ccc(Sc2cc(N3CCOCC3)nc(-c3ccccc3)n2)cc1 | 7.71% (inactive) |
| O=C(Nc1nn(Cc2ccccc2F)cc1Br)c1cccs1 | 6.46% (inactive) |
| N/C(Cc1ccc([N+](=O)[O-])cc1)=N\OC(=O)COc1ccc2ccccc2c1 | -1.15% (inactive) |
| FC(F)(F)c1ccc(-c2cccc3c2C2CC3CCN2Cc2ccccc2)cc1 (stereo not drawn) | 7.81% (inactive) |
| Cc1ccc(-c2ccnc3nc(Sc4ncc(C(F)(F)F)cc4Cl)nn23)cc1 | 41.4% (active) |
| O=C(NC(=S)Nc1cccc2c(O)cccc12)c1cccc(Br)c1 | 41.4% (active) |
| Cc1nccn1-c1ccc(NC(=O)[C@H]2O[C@@H](n3ccc(=O)[nH]c3=O)[C@H](O)[C@@H]2O)cc1 | 1.64% (inactive) |
| O=C(NCCc1ccccc1)C1CCC(Cn2c(=O)c3ccccc3n(Cc3cccnc3)c2=O)CC1 (stereo not drawn) | 2.01% (inactive) |
| COc1cccc(CNC(=O)C2CCCN(c3ncnc4c3nc3n4CCCCC3)C2)c1 (stereo not drawn) | 15.4% (inactive) |
| O=C(NCCCn1ccnc1)c1cc(-c2ccccc2)on1 | 8.95% (inactive) |
| CCOc1ccc(NC(=O)N(CCC(C)C)C(C)c2ccco2)cc1 (stereo not drawn) | -11.7% (inactive) |
| O=C(OCC(=O)N1CCCC1=O)c1cc(S(=O)(=O)N2CCOCC2)ccc1Cl | 6.4% (inactive) |
| O=C(c1ccc(=O)oc1)N1CCC(C(O)(c2ccccc2)c2ccccc2)CC1 | 22.9% (inactive) |
| Cc1c(Cl)c([N+](=O)[O-])nn1CC(=O)NCCCN1CCOCC1 | 28.4% (inactive) |
| COc1cccc(C2SCC(=O)N2c2cccc(C)c2)c1OC (stereo not drawn) | 2.8% (inactive) |
| CCOc1ccc(C(CC(=O)O)NC(=O)COc2ccccc2)cc1 (stereo not drawn) | 0.0857% (inactive) |
| c1csc(-c2nc(-c3ccncc3)no2)c1 | 47.4% (active) |
| Cc1c(C(=O)NCC(c2ccco2)N2CCCC2)oc2ccc(Cl)cc12 (stereo not drawn) | 3.49% (inactive) |
| CSc1nnc(CNC(=O)c2ccccc2)n1-c1ccc(F)cc1 | -6.87% (inactive) |
| Cc1onc(-c2ccccc2Cl)c1C(=O)NCCn1ccc2ccccc21 | 39.7% (active) |
| Cc1ccc(C)c(S(=O)(=O)N2CC(=O)Nc3ccccc32)c1 | -15.3% (inactive) |
| Cc1cc(C)cc(N(CC(=O)Nc2c(C)n(C)n(-c3ccccc3)c2=O)S(C)(=O)=O)c1 | -7.93% (inactive) |
| CCOc1ccc(N2C(=O)/C(=C/c3ccc(C)o3)N(C)C2=S)cc1 | -1.02% (inactive) |

| SMILES | inhibition |
| --- | --- |
| CCCCSc1[nH]c(=O)c(C(=O)OCC)cc1C#N | 48.3% (active) |
| CCC(=O)Nc1c(C)n[nH]c1C | -5.42% (inactive) |
| COc1ccc(C)cc1NC(=O)c1[nH]c(C)c(C(C)=O)c1C | -2.27% (inactive) |
| Cc1cc(C)cc(NC(=O)C2CCCN(S(=O)(=O)c3ccc4[nH]c(=O)ccc4c3)C2)c1 (stereo not drawn) | 11.9% (inactive) |
| CCN(CC)S(=O)(=O)c1ccc(N(C)Cc2cccc(OC)c2OC)nc1 | 13.3% (inactive) |
| Fc1c(F)c(C(F)(F)F)c(F)c(F)c1N1CCN(c2ccc3nnc(C(F)(F)F)n3n2)CC1 | -6.81% (inactive) |
| CSc1ccc(CNC(=O)c2ccc(NC(=O)C3=CSCCO3)cc2)cc1 | 22.9% (inactive) |
| FC(F)(F)c1ccc2nnc(-c3c(Cl)cccc3Cl)n2c1 | 13.4% (inactive) |
| Clc1ccc(C[n+]2cc(-c3ccc(Cl)cc3)n3c2CCC3)cc1 | 0.364% (inactive) |
| O=S(=O)(Cc1cc(Sc2ccccc2)nc(-c2ccccc2)n1)c1ccccc1 | 44.9% (active) |
| CCCNC(=O)C1CC(=O)N(c2ccc(OCc3ccccc3)cc2)C1 (stereo not drawn) | 5.65% (inactive) |
| COc1cccc(CNS(=O)(=O)c2ccc3c(c2)N(C(C)=O)CCS3)c1 | 19.6% (inactive) |
| COc1ncnc2c1N=C1CC(C)(C)CC(N)=C1S2 | 46.6% (active) |
| Cc1cccc(N2CCN(c3ccc(C(N)=O)cc3[N+](=O)[O-])CC2)c1C | 6.19% (inactive) |
| Oc1ccc(-c2nncn2-c2ccccc2)cc1 | 3.4% (inactive) |
| CC(=O)c1cccc(NC(=O)N2CCCC2C(=O)NCCc2ccccc2)c1 (stereo not drawn) | 23.5% (inactive) |
| Clc1ccc(-c2csc(-c3ccncc3)n2)cc1 | 73.1% (active) |
| CCOc1ccc(-c2nnc(-c3ccco3)o2)cc1 | 58.1% (active) |
| COC(=O)[C@]1(Cc2ccccc2)N[C@H](CN(C)S(=O)(=O)c2ccc(OC(F)(F)F)cc2)[C@@H]2C(=O)N(C)C(=O)[C@@H]21 | 3.7% (inactive) |
| CNS(=O)(=O)c1ccc2c(c1)[nH]c(=S)n2C | 45.2% (active) |
| CCc1c(SCCC(=O)O)nc2ccccc2c1C | -7.29% (inactive) |
| Cc1nc2ccccc2cc1OCc1ccc(F)cc1 | 90.3% (active) |
| Cc1ccc(-c2ccc(CN3C(C(C)C)C(=O)N(Cc4cn(CCC5OCCO5)nn4)CCS3(=O)=O)cc2)cc1 (stereo not drawn) | 12.6% (inactive) |
| O=[N+]([O-])c1ccc2oc(-c3cccc(O)c3)nc2c1 | 17% (inactive) |

| SMILES | inhibition |
| --- | --- |
| C#CCN(C[C@H]1[C@H](OC(=O)NC2CCCC2)[C@H](OC(=O)NC2CCCC2)C[C@H]2C(=O)N(c3ccccc3)C(=O)[C@@H]12)S(=O)(=O)c1ccc(C)cc1 | 11.9% (inactive) |
| COc1ccccc1N(CCOc1ccccc1)S(=O)(=O)c1ccccc1 | 3.24% (inactive) |
| CN1c2ccc(C=O)c3c(C=O)ccc(c23)N(C)C1(C)C | 39.8% (active) |
| COc1cc(C(=O)Nc2nccs2)cc(OC)c1OC | 41.9% (active) |
| C=C(C)c1cccc(C(C)(C)NC(=O)NCCN(CC)CC)c1 | -10.6% (inactive) |
| COc1ccccc1NC(=O)CCN1CCN(c2ccc(Cl)cc2)CC1 | 8.41% (inactive) |
| CC(=O)N1CCN(C(=O)C2(NC(=O)Nc3ccc(C)cc3)CCCCC2)CC1 | -13.7% (inactive) |
| COc1ccc(C(=O)NC(C)Cn2nc(C)cc2C)cc1OC1CCN(C(C)=O)CC1 (stereo not drawn) | 8.35% (inactive) |
| Cc1nc2ncnn2c(C)c1CCC(=O)N1CCN(C(=O)c2ccco2)CC1 | -8.68% (inactive) |
| COc1cccc(NC(=O)CC(c2ccc(OC(C)C)cc2)c2ccccc2OC)c1 (stereo not drawn) | -0.0853% (inactive) |
| O=C(O)/C(=C/c1cccnc1)NC(=O)c1ccccc1 | 0.0898% (inactive) |
| CC1(C(=O)NS(=O)(=O)c2cccc(F)c2)CCN1C(=O)Cc1ccc(Cl)cc1Cl (stereo not drawn) | 15.6% (inactive) |
| NS(=O)(=O)c1cccc(NC(=O)COC(=O)/C=C/c2ccco2)c1 | 0.905% (inactive) |
| O=S(=O)(c1ccc(F)cc1)N1CC=C(c2ccccc2)CC1 | 0.877% (inactive) |
| CCOc1ccc(CNC(=O)C2CC(=O)N(C3CCCC3)C2)cc1OC (stereo not drawn) | 8.98% (inactive) |
| COc1ccc(C(=O)NCc2ccc(C)cc2)cc1S(=O)(=O)N1CCCC1 | 0.996% (inactive) |
| CCn1c(=S)[nH]c2cc(S(=O)(=O)N3CCOCC3)ccc21 | -5.66% (inactive) |
| CCCCOc1ccc(-c2nnc(-c3ccco3)o2)cc1 | 64.9% (active) |
| Cc1ccc(C)c(NC(=O)COC(=O)c2nn(C)c(=O)c3ccccc23)c1 | 0.693% (inactive) |
| CCN(CC)C(=O)CSc1nc2ccccc2o1 | 0.512% (inactive) |
| Cc1ccc(NC(=O)Cc2nc(COC(=O)C(C)NS(=O)(=O)c3ccc(C)cc3)cs2)cc1 (stereo not drawn) | -10% (inactive) |

Source: PubChem BioAssay AID624304 (Sanford-Burnham Center for Chemical Genomics, 2012)
